PubChem BioAssay AID588850 (Sanford-Burnham Center for Chemical Genomics, 2011)
Hit rate of the full screen: of about 360,000 compounds, about 3,100 (0.86%) were called active.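 How the source made its calls: active means at least 50% inhibition at 5 µM, scaled per plate between neutral and stimulator controls; inactive means the rest.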 What follows is part of a selection rich in actives, with near analogues and random picks from the rest.

assay: NF-kB reporter blockers in CF airway cells – cell-based, GFP fluorescence, uHTS, primary screen (AID 588850); conditions: KKLEB NF-kB-GFP reporter, PAF-induced, GFP fluorescence overnight; at 5 µM; stronger effect = higher value;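 further: PAF is a Pseudomonas aeruginosa culture filtrate used as stimulus; plate controls were PAF-stimulated DMSO wells for no effect and unstimulated DMSO wells for full effect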

inhibition, active:
Brc1ccc2ncnc(NCc3cccnc3)c2c1 57%
Cc1cccc(CS(=O)(=O)c2ncc(Cl)c(C(=O)Nc3ccc(F)cc3)n2)c1 81.7%
COc1cc(C2c3cc4c(cc3C(O)C3COC(=O)C23)OCO4)cc(OC)c1OC (centres undefined) 50.8%
Cc1ccc(Cc2c(-c3ccco3)nc3ccc(Cl)cn23)cc1 66.3%
Cc1ccccc1C(CC(=O)c1cccs1)C(C#N)C#N (centres undefined) 83.8%
C=C(C)C(=O)O[C@H]1C/C(C)=C\C(=O)/C=C(\C)[C@H](O)[C@@H]2OC(=O)C(=C)[C@@H]21 74.1%
COc1ccc2c(c1OC)C(=O)OC2Nc1nc(-c2ccccc2)cs1 (centres undefined) 88.8%
CCOC(=O)c1c(-c2ccccc2)oc2cc(Br)c(O)c(C=O)c12 68.5%
Cc1ccc([C@H]2C[C@H](O)[C@@H](n3cc(COC(=O)c4ccccc4)nn3)CN2CC2CCCCC2)cc1 58.5%

inhibition, inactive:
Nc1ncnc2c1ncn2[C@@H]1O[C@H](C(=O)N2CCSC2)[C@@H](O)[C@H]1O 4.9%
CC(=O)N1c2ccc(S(=O)(=O)NCCC(=O)N(C)C3CCCCC3)cc2CC1C (centres undefined) 3.2%
O=C(CCN1C(=O)[C@@H]2Cc3ccccc3CN2C1=O)NCCc1ccccc1 16%
O=C(Nc1ccc2oc(-c3ccccc3F)nc2c1)c1ccco1 -15%
O=S(=O)(c1ccc(-c2ccno2)s1)N1CCCCC1 7.2%
CCOC(=O)CN1CC23C=CC(O2)C(C(=O)Nc2ccc(F)cc2)C3C1=O (centres undefined) -8.9%
COCCCNc1ccn2nc(-c3ccc(CC(C)C)cc3)cc2n1 -77.9%
COc1ccc(NC(=O)c2sc(N3CCOCC3)nc2-c2ccccc2)c(OC)c1 9.3%
CC(Nc1ccc([N+](=O)[O-])cc1[N+](=O)[O-])c1ccccc1 (centres undefined) 4.8%
CCOC(=O)N1CCN(C(=O)c2ccccc2SCC(=O)NCC2CCCCC2)CC1 -2%
CS(=O)(=O)c1cccc(-c2ccc3nncn3c2)c1 5.2%
Cc1nnc(NC(=O)CCC(=O)N2CCC(C)CC2)s1 8.8%
Cc1nc2sccn2c(=O)c1S(=O)(=O)NCCc1ccccc1 -12.2%
Cc1cc(NC(=O)CS(=O)(=O)c2cn(C)c3ccccc23)no1 -0.5%
COc1ccc(C2=NO[C@@H]3C(=O)N(Cc4ccccc4)C(=O)[C@H]23)cc1OC 11%
CCCC(C(=O)NC1CCCC1)N(C(=O)Cn1nnc(-c2ccc(C)o2)n1)c1cccc(O)c1 (centres undefined) -12.5%
Cc1c(Nc2nc3ccccc3nc2NS(=O)(=O)c2cccs2)c(=O)n(-c2ccccc2)n1C 9.5%
CC1C(=O)N(Cc2cn(Cc3ccco3)nn2)CCS(=O)(=O)N1Cc1ccc(-c2cccc(CO)c2)cc1 (centres undefined) 3.2%
CN1OC[C@@H]2CN(C(=O)c3ccc(-c4ccccc4)cc3)[C@H](c3ccc(-c4cccc(F)c4)cc3)C[C@@H]21 -13%
Cc1nc(N2CCN(c3ccccn3)CC2)c2c(C)c(C(=O)Nc3ccc(F)c(Cl)c3)sc2n1 36.8%
Cc1ccc(C(O)c2ncc(-c3ccccc3F)[nH]2)cc1F (centres undefined) -1.5%
O=C(Cc1ncc(C(F)(F)F)cc1Cl)Nc1cccc(Br)c1 7.6%
Cc1ccc(OC(=O)c2cncc(Br)c2)c(C)c1 1.1%
CCN(CC)C(=O)N1CCN(C(=O)c2ccc(C)cn2)CC1 7.5%
CCOC(=O)C1=CCC2C(=O)N(Cc3ccccc3)C(=O)C12 (centres undefined) -1.4%
CC(CN1CCCCC1)OC(=O)c1ccccc1Cl (centres undefined) -7.9%
COc1ccc(CCNC(=O)Nc2ccc3c(c2)c(=O)n(C)n3C)cc1OC 14.5%
COc1ccc(-c2[nH]ncc2CN(C)Cc2cccnc2)c(F)c1 14.6%
O=C(CNC(=O)N1CC(=O)Nc2ccccc21)Nc1ccc(Br)cc1F -4.5%
Cc1cc(C(=O)CCC(=O)NNC(=O)c2ccccc2O)c(C)s1 -22%
CCOC(=O)c1cc(C(=O)Nc2ccc(S(=O)(=O)Nc3ccc(OC)cc3)cc2)nn1C -4.7%
Cc1ccc(Cn2c(C)c3cnn(CC(=O)NCCN4CCOCC4)c(=O)c3c2C)cc1 -0.6%
COCOCCn1cc(CN2CCS(=O)(=O)N(Cc3ccc(-c4ccccc4)cc3)C(CC(C)C)C2=O)nn1 (centres undefined) 23.5%
Cc1ccc(CNC(=O)c2ccc(CS(=O)Cc3cccc(Cl)c3)o2)cc1 (centres undefined) 1.3%
O=C(NCc1ccncc1)c1ccc(NS(=O)(=O)c2cccc([N+](=O)[O-])c2)cc1 8.5%
